Outcome data for 5 molecules are collected here from PubChem BioAssay AID1053124 (Broad Institute, 2014).

Entries with a potency or affinity are not part of this list. Calls of active or inactive are those of the source.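 The calls were made as follows: active = cell killing whose fitted half-effect concentration is at most twice the top valid dose tested; inconclusive = flat curve with 30 to 70% killing, or a poor fit; inactive = effect in the rising direction, plus the rest.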

The experiment in a line: A549 cell cytotoxicity, dose response, cytotoxicity control, ATP luminescence, cherry-pick, set 2 (AID 1053124). The note with it: A549 viability, ATP luminescence (CellTiter-Glo), 72 h; series mostly up to 26 µM.
Regarding `Cc1ccc(OCC(=O)NNc2c3ccccc3nc3ccccc23)cc1`, the result was inactive. As to `Cc1cc(C)nc(SCC(=O)Nc2ccc(S(=O)(=O)Nc3onc(C)c3C)cc2)n1`, the outcome was inactive. Regarding `COc1ccc(NC(=O)C2CCC(CNS(=O)(=O)c3cccs3)CC2)cc1` (stereo not given), the call was inactive. In the case of `O=c1oc2c(CN3CCN(CCO)CC3)c(O)ccc2cc1-c1ccccn1` it was “inactive”; in that of `COc1ccccc1C(=O)c1cc2ccc(O)cc2oc1=O`, “inactive”.
